Holding throughout (experiment): DAPPL (digital affinity profiling via proximity ligation, sequencing); 10 mM Tris-HCl pH 7.5, 50 mM NaCl, 1 mM DTT, 4% glycerol, room temperature, 30 min; GST-TFs on glutathione beads, 16-mer random dsDNA library, 0.1% formaldehyde crosslink after washing; high values mean tight binding
The target of one assay is T1, FEV (Homo sapiens, UniProt Q99581 1-238).
T1 sequence: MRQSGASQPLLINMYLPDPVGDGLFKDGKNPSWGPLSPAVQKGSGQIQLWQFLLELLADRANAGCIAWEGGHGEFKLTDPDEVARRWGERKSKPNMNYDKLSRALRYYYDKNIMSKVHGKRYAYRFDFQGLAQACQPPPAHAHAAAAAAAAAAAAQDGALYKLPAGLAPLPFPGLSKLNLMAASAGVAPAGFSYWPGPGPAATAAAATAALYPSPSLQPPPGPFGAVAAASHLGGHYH
The conditions noted are these: protein: recombinant; tags: N-terminal GST; dsDNA, one strand shown. The method, boiled down:
(§1)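 Yeast served to express human transcription factors as GST fusions, which were then captured on glutathione beads and labelled with DNA barcodes. Pooled with a tag-only sample, they were incubated with 200 nmole of a 16-mer random double-stranded DNA library for 30 min at room temperature in Tris/NaCl/DTT/glycerol buffer, washed, crosslinked with 0.1% formaldehyde, ligated by proximity, amplified by PCR and sequenced. Dividing each hexamer's read frequency for a factor by its frequency for the tag-only sample gives the binding signal.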

For another assay, the target named is ETV5 (Homo sapiens, UniProt P41161 1-510). As to conditions: protein: recombinant; tags: N-terminal GST; dsDNA, one strand shown. Put shortly: as §1
Chain of ETV5 (P41161 whole entry): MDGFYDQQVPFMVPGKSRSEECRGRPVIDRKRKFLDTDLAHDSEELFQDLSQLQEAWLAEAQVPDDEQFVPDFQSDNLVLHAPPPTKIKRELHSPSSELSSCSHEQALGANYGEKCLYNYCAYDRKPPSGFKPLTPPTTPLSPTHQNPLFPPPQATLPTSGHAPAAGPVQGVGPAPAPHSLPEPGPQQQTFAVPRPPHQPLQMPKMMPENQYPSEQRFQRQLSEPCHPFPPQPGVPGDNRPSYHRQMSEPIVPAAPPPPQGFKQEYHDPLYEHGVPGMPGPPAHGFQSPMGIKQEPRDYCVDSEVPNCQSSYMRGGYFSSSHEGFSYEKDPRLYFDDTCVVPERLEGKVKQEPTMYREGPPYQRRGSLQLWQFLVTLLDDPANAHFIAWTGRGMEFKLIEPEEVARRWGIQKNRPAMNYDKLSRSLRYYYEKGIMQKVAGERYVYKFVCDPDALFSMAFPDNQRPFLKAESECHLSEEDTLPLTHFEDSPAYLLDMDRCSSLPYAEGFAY
The target in the next assay is HSF1 (Homo sapiens, UniProt Q00613 1-529). The conditions noted are these: protein: recombinant; tags: N-terminal GST; chain copies: 3; dsDNA, one strand shown. Put shortly: as §1
Chain of HSF1 (Q00613 whole entry): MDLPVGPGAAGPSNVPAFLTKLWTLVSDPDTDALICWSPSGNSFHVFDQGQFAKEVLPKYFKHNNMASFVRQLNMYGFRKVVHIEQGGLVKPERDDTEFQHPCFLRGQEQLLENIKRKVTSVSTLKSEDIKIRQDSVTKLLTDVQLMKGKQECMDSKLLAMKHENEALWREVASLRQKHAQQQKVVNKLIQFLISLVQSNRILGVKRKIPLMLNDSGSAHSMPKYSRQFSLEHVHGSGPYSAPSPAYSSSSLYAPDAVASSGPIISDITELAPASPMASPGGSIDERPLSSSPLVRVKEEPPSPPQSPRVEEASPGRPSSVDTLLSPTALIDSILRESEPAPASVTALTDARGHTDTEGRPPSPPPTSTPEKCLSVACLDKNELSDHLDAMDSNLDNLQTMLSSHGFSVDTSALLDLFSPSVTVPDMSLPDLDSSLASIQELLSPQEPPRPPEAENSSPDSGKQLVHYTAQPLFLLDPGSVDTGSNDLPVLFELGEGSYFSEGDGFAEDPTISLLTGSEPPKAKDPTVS
The next assay concerns the target T2, SPIC (Homo sapiens, UniProt Q8N5J4 1-248).
T2 sequence: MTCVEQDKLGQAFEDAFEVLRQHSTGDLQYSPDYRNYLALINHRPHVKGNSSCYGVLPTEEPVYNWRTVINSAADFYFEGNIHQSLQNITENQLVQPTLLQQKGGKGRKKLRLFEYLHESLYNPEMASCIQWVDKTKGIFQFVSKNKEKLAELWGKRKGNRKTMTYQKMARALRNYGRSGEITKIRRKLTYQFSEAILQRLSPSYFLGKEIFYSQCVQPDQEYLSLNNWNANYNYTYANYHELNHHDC
The conditions noted are these: protein: recombinant; tags: N-terminal GST; dsDNA, one strand shown. The method, boiled down:
as §1

Another assay deals with ELF4 (Homo sapiens, UniProt Q99607 1-663). The conditions noted are these: protein: recombinant; tags: N-terminal GST; dsDNA, one strand shown. Put shortly: as §1
Chain of ELF4 (Q99607 whole entry): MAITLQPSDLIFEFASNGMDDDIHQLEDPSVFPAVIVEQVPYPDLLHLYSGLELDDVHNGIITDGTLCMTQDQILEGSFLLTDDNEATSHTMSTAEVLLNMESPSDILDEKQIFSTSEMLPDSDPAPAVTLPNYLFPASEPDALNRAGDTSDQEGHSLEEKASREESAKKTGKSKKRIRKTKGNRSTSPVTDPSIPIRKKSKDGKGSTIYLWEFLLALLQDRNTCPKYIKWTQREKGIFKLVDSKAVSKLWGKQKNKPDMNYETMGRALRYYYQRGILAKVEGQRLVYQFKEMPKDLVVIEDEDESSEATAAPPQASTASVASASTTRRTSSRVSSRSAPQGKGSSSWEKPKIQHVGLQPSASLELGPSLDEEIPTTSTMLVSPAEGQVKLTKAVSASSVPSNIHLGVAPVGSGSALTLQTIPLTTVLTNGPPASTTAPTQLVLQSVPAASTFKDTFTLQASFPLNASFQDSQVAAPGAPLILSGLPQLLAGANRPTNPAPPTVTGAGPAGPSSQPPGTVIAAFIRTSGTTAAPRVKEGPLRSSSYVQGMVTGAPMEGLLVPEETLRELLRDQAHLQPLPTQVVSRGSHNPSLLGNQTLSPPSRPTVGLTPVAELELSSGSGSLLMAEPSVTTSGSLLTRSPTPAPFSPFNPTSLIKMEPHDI
The target in another assay is T3, ELK4 (Homo sapiens, UniProt P28324-2 1-405).
T3 sequence: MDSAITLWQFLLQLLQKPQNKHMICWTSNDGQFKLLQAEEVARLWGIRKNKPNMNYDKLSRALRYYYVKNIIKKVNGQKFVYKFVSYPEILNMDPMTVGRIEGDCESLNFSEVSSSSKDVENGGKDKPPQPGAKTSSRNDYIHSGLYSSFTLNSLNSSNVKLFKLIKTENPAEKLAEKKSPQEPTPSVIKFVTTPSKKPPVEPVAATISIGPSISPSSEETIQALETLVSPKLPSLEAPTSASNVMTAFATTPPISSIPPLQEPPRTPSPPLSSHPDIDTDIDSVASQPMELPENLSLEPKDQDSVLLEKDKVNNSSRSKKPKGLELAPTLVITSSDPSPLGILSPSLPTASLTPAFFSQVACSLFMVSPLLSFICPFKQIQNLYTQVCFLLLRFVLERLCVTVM
The conditions noted are these: protein: recombinant; tags: N-terminal GST; dsDNA, one strand shown. The method, boiled down:
as §1

The next assay concerns the target T4, ETV2 (Homo sapiens, UniProt O00321 1-342).
T4 sequence: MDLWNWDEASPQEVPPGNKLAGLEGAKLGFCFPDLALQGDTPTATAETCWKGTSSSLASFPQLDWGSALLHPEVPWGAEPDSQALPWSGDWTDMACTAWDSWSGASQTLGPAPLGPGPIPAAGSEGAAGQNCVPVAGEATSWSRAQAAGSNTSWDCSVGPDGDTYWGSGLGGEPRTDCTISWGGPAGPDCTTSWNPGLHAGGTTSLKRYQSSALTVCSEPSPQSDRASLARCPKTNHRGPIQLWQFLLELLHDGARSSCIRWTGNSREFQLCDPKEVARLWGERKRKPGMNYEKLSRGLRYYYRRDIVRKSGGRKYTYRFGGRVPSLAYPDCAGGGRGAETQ
The conditions noted are these: protein: recombinant; tags: N-terminal GST; dsDNA, one strand shown. Put shortly: as §1

The target in another assay is T5, ELF3 (Homo sapiens, UniProt P78545 1-371).
T5 sequence: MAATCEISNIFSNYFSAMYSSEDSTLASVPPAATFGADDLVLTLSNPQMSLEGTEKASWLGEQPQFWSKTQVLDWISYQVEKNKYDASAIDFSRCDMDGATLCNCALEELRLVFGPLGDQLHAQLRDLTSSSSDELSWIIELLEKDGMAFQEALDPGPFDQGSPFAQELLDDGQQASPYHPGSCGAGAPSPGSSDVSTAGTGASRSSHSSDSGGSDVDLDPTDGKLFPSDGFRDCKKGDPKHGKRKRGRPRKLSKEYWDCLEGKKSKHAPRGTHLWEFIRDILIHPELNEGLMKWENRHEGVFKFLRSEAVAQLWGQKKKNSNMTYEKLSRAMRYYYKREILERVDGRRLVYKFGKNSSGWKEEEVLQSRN
As to conditions: protein: recombinant; tags: N-terminal GST; dsDNA, one strand shown. The method, boiled down:
as §1

The next assay deals with CRX (Homo sapiens, UniProt O43186 1-299). The conditions noted are these: protein: recombinant; tags: N-terminal GST; dsDNA, one strand shown. Put shortly:
as §1

A further assay addresses ETV1 (Homo sapiens, UniProt P50549 1-477). As to conditions: protein: recombinant; tags: N-terminal GST; dsDNA, one strand shown. Put shortly: as §1
In another assay the target is T6, ERF (Homo sapiens, UniProt P50548 1-548).
T6 sequence: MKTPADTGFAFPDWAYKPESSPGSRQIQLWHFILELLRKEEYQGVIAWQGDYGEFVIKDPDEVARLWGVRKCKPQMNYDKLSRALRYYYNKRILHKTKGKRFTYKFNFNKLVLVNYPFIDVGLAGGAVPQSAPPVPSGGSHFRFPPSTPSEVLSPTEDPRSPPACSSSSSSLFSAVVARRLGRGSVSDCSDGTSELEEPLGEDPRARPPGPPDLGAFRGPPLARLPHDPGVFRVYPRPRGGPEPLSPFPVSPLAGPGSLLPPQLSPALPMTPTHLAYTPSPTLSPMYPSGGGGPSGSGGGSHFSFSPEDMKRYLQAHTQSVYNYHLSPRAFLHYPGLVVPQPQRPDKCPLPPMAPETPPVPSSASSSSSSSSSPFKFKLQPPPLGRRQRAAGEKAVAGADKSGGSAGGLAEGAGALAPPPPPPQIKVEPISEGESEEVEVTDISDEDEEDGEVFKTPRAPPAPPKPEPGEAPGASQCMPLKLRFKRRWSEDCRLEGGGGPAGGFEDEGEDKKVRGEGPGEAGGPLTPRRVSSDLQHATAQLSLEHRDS
As to conditions: protein: recombinant; tags: N-terminal GST; dsDNA, one strand shown. The method, boiled down: as §1

The target of the next assay is T7, ETV3L (Homo sapiens, UniProt Q6ZN32 1-361).
T7 sequence: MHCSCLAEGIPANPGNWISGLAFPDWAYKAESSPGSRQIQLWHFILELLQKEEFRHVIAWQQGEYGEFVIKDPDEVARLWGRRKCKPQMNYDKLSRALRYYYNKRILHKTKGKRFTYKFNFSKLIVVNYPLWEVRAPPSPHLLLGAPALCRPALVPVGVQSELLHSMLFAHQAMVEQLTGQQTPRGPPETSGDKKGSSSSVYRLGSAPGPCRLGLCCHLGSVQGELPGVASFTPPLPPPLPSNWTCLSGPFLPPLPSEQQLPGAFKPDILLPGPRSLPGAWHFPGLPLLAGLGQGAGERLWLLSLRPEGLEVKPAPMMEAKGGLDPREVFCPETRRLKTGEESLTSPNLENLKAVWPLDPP
As to conditions: protein: recombinant; tags: N-terminal GST; dsDNA, one strand shown. Put shortly: as §1

The next assay concerns the target T8, ETS2 (Homo sapiens, UniProt P15036 1-469).
T8 sequence: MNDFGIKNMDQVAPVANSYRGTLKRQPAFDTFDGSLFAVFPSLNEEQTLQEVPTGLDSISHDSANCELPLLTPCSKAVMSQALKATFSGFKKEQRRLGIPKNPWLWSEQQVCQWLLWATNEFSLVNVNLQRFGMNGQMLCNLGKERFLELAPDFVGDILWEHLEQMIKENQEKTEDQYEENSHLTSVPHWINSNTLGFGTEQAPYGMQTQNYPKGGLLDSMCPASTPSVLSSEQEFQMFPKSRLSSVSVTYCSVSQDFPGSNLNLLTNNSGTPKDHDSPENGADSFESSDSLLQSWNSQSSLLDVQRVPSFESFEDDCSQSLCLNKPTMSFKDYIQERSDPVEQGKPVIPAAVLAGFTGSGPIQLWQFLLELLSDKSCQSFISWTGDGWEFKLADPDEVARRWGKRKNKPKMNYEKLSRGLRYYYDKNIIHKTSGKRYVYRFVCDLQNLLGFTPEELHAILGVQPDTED
The conditions noted are these: protein: recombinant; tags: N-terminal GST; dsDNA, one strand shown. Put shortly:
as §1

Another assay deals with T9, SPDEF (Homo sapiens, UniProt O95238 1-335).
T9 sequence: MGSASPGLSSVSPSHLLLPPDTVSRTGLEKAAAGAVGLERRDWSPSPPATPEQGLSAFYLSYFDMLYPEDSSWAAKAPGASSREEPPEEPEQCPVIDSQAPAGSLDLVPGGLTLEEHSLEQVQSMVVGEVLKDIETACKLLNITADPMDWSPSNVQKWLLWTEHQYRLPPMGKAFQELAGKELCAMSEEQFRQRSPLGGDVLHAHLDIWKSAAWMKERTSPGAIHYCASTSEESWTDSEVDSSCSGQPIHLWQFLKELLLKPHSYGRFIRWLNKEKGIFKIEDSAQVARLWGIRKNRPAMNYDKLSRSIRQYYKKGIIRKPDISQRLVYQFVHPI
As to conditions: protein: recombinant; tags: N-terminal GST; dsDNA, one strand shown. The method, boiled down: as §1

For the next assay, the target named is T10, ETV7 (Homo sapiens, UniProt Q9Y603 1-341).
T10 sequence: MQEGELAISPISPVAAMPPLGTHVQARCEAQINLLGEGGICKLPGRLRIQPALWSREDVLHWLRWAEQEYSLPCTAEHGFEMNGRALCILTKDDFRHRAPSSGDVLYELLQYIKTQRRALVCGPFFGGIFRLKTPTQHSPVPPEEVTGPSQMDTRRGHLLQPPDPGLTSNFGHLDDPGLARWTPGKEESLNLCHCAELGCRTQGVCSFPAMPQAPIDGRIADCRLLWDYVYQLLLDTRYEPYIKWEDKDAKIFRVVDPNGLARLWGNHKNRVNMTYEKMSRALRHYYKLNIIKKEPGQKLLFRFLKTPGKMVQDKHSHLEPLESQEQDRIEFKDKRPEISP
As to conditions: protein: recombinant; tags: N-terminal GST; dsDNA, one strand shown. The method, boiled down:
as §1

Another assay addresses T11, ELF5 (Homo sapiens, UniProt Q9UKW6-2 1-255).
T11 sequence: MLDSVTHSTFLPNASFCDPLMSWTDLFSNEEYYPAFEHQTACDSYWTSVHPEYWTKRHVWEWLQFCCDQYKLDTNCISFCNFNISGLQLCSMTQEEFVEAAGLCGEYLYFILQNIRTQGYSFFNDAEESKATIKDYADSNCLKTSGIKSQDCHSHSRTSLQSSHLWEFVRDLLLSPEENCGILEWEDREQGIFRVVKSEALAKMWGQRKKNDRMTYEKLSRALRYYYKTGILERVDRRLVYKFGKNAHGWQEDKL
As to conditions: protein: recombinant; tags: N-terminal GST; dsDNA, one strand shown. The method, boiled down:
as §1

Another assay deals with T12, ETV3 (Homo sapiens, UniProt P41162-2 1-143).
T12 sequence: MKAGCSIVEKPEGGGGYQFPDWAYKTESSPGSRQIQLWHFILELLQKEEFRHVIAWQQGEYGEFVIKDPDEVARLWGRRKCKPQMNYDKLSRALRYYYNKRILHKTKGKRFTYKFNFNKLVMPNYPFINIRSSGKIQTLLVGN
The conditions noted are these: protein: recombinant; tags: N-terminal GST; dsDNA, one strand shown. Put shortly: as §1

For another assay, the target named is ETV6 (Homo sapiens, UniProt P41212 1-452). The conditions noted are these: protein: recombinant; tags: N-terminal GST; dsDNA, one strand shown. Put shortly: as §1
Chain of ETV6 (P41212 whole entry): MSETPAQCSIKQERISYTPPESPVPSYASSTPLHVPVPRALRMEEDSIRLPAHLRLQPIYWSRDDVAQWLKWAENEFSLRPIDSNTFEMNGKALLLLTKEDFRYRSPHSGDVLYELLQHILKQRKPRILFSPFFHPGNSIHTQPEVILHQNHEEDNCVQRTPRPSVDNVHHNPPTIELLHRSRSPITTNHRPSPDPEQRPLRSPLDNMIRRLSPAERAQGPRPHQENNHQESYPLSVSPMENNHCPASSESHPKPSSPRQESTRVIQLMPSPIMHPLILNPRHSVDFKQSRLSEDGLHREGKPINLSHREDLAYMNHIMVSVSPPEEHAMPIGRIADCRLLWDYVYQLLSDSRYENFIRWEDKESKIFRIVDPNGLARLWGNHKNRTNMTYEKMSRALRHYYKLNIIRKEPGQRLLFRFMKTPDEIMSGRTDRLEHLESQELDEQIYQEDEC

Chain of CRX (O43186 whole entry): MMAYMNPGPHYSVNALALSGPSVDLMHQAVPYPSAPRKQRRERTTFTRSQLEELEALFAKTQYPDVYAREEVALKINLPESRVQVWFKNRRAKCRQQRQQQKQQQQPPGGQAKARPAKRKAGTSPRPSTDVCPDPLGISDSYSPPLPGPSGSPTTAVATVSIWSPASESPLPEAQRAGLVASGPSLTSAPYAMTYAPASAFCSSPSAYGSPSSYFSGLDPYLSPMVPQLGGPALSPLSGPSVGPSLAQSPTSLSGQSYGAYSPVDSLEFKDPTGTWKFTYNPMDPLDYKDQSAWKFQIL
Chain of ETV1 (P50549 whole entry): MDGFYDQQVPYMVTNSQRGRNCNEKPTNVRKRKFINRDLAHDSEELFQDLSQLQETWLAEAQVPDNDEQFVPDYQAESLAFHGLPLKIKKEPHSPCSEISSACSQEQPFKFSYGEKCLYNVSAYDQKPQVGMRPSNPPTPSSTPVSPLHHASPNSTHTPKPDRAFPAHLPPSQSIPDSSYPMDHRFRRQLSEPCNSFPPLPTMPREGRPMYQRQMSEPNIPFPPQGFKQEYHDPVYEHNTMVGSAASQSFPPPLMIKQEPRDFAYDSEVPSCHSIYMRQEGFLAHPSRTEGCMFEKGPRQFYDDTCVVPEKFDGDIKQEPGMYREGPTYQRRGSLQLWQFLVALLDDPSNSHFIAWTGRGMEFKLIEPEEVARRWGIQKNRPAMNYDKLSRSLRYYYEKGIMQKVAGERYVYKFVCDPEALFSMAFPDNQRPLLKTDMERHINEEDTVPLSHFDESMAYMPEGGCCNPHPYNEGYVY

With CTGATT, the binding signal was 1.05 fold enrichment (6-mer frequency, TF over GST control) in the assay with FEV; 1.25 fold enrichment (6-mer frequency, TF over GST control) with ETV5; 1.32 fold enrichment (6-mer frequency, TF over GST control) with HSF1; 1.5 fold enrichment (6-mer frequency, TF over GST control) in the assay with SPIC; 1.22 fold enrichment (6-mer frequency, TF over GST control) with ELF4; 1.09 fold enrichment (6-mer frequency, TF over GST control) in the assay with ELK4. The binding signal with ETV2 is 1.21 fold enrichment (6-mer frequency, TF over GST control); with ELF3, 1.12 fold enrichment (6-mer frequency, TF over GST control); with CRX, 1.51 fold enrichment (6-mer frequency, TF over GST control); with ETV1 it was 1.27 fold enrichment (6-mer frequency, TF over GST control); in the assay with ERF, 1.21 fold enrichment (6-mer frequency, TF over GST control); in the assay with ETV3L it was 1.26 fold enrichment (6-mer frequency, TF over GST control). For the same sequence, the binding signal was 1.26 fold enrichment (6-mer frequency, TF over GST control) with ETS2; 1.21 fold enrichment (6-mer frequency, TF over GST control) with SPDEF; 1.24 fold enrichment (6-mer frequency, TF over GST control) with ETV7; 1.19 fold enrichment (6-mer frequency, TF over GST control) with ELF5; 1.17 fold enrichment (6-mer frequency, TF over GST control) with ETV3; 1.17 fold enrichment (6-mer frequency, TF over GST control) with ETV6.
